# Records with an inconclusive call do not appear. Where a call stands in place of a potency, no number is given. Activity calls are given as the source filed them. Calls come from the whole dose curve; as a rule, active = well fitted curve in the direction sought with a large enough effect; inconclusive = small, poorly fitted or top-dose-only effect, or another doubt; inactive = no such curve, though single readings can be large or run the other way.
# Test system: NanoLuc luciferase (engineered Oplophorus gracilirostris luciferase)
# Test: Confirmatory Nanoluciferase (NLuc) qHTS assay for identification of artifact compounds.
# Settings: secreted NLuc in S16 cell medium, luminescence, 5 min; series mostly up to 39 µM
# Method in brief: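 Conditioned medium from NLuc-expressing S16 cells (diluted 1:55) was incubated with compounds for 15 min at room temperature. Nano-Glo substrate (1:100) was then added, and luminescence was read after 5 min.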
# Potency is the fitted concentration of half-maximal effect.
row,SMILES,Potency
1,O=C(OCc1ccccc1)c1ccccc1O,inactive
2,CSc1ccc2nc(Nc3nnc(-c4cccs4)o3)sc2c1,inactive
3,CCCC[C@H]1C2=C3[C@@H](CC(C(=O)OC)=C[C@@H](C(=O)OC)[C@H]3C(C)(C)C2=O)n2c(=O)n(-c3ccccc3)c(=O)n21,inactive
4,C=C[C@@]1(C)CC(=O)[C@]2(O)[C@@]3(C)[C@@H](O)CCC(C)(C)[C@@H]3[C@H](OC(=O)CCN(C)C)[C@H](OC(C)=O)[C@@]2(C)O1,inactive
5,CC(=O)Nc1cc(-c2ccccc2)nn1Cc1cccc(Cl)c1,inactive
6,COc1ccc(C2Nc3ccccc3C(=O)N2Cc2ccccc2)cc1Oc1ccc(NC(C)=O)cc1 (stereo unspecified),inactive
7,O=S(=O)(Nc1cccc2cccnc12)c1ccccc1,inactive
8,Cc1ccc(CSc2ncccc2C(=O)O)cc1,inactive
9,CCOC(=O)C1=C(CNCc2ccc(Cl)cc2)NC(=O)NC1c1ccccc1 (stereo unspecified),inactive
10,CC(Sc1oc(-c2cccs2)nc1S(=O)(=O)c1ccccc1)c1ccccc1 (stereo unspecified),inactive
11,COc1ccc(C2=Nn3c(nnc3-c3cccc(OC)c3)SC2)cc1,inactive
12,COC(=O)c1c(NC(=O)c2nc(SCc3cccc(C)c3)ncc2Cl)sc2c1CCCC2,inactive
13,O=C(CCS(=O)(=O)c1nc(-c2ccc3c(c2)OCO3)cc(C(F)(F)F)n1)Nc1ccccc1C(F)(F)F,12.2 µM (active)
14,CC1=CC23C(=O)C(C=C(CO)[C@@H](O)[C@]2(O)[C@H]1O)[C@H]1[C@@H](C[C@H]3C)C1(C)C (stereo partly specified),inactive
15,COc1cccc(N2CCN(c3c4c(nc5nncn35)CCC4)CC2)c1,inactive
16,Cc1ccc(NC(=O)c2nc(-c3ccncc3)no2)c(Cl)c1,inactive

row,SMILES,Potency
1,C[C@H](CCC(=O)O)[C@H]1CCC2C3CC[C@@H]4C[C@H](O)CC[C@]4(C)C3CC[C@@]21C (stereo partly specified),inactive
2,Cc1ccc(CNCc2cn[nH]c2-c2ccc(C)cc2)cc1,inactive
3,Fc1ccc(-c2cc(-c3nc(-c4ccc(Cl)cc4)no3)[nH]n2)cc1,inactive
4,Cc1ccc(NC(=O)c2ccc(Br)cc2)c(C(=O)c2ccccc2)c1,inactive
5,COc1ccccc1Oc1coc2cc(O)ccc2c1=O,inactive
6,CCCNC(=O)N1CCCN(S(=O)(=O)c2ccc3c(ccn3CC)c2)CC1,inactive
7,Cc1cc(O)cc(O)c1C(=O)O,inactive
8,CC1CCN(c2ccc(-c3cccc(NS(=O)(=O)c4ccc(F)cc4F)c3)nn2)CC1,inactive
9,CCOc1ccccc1C(=O)Nc1cccc2ccc(C)nc12,inactive
10,Oc1ccc(-c2csc(-c3ccc(F)cc3)n2)c(O)c1,inactive
11,O=C(OCC#CCSc1nnc(-c2ccc3ccccc3c2)o1)c1ccsc1,inactive
12,CCOC(=O)c1c(S(=O)(=O)NCC(=O)Nc2ccc(F)cc2C)c(C)n(C)c1C,inactive
13,Cc1cc(NC(=O)Nc2cccc(-c3ccncc3)n2)ccc1Cl,inactive
14,COC(=O)C1=CO[C@@H](O[C@@H]2O[C@H](CO)[C@@H](O)[C@H](O)[C@H]2O)C2C(CO)=CCC12 (stereo partly specified),inactive
15,CN1C(=O)Cc2cc(S(=O)(=O)NCc3ccccc3Cl)ccc21,inactive
